{"source": "ChEMBL document CHEMBL1201862", "about": "“PubChem BioAssay data set” (2004)", "note": "Only a part of the results of these assays is listed, not drawn at random.", "data": [{"biological_target": "T1, Protein RecA (Mycobacterium tuberculosis) (UniProt P9WHJ3)", "T1 sequence (whole entry)": "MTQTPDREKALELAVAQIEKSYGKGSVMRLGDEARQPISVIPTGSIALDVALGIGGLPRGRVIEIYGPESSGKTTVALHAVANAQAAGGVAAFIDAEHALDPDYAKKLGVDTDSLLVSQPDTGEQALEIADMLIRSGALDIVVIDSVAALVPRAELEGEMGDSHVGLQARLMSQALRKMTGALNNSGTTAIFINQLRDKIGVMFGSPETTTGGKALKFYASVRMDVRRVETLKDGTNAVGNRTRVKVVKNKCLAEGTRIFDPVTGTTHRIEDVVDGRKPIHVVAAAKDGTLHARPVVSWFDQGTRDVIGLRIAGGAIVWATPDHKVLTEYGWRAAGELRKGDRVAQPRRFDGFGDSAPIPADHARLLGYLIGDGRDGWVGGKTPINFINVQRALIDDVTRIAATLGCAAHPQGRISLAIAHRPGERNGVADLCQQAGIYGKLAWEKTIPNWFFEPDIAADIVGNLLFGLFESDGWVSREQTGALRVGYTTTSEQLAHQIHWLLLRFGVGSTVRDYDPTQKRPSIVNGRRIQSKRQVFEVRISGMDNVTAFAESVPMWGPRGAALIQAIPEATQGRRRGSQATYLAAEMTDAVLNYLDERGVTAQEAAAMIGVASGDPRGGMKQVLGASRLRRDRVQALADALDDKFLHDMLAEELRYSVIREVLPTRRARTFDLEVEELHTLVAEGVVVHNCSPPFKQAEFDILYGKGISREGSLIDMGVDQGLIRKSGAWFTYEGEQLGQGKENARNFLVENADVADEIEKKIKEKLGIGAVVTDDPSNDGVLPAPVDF", "experiment": "M. tuberculosis H37Rv growth inhibition, dose response, strain H37Rv (AID 489010);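 further: whole Mycobacterium tuberculosis cells grown in culture and not purified RecA protein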; call rule not given here", "format": "functional", "values": [{"smiles": "Clc1ccc(-n2nnnc2Sc2ncnc3sccc23)cc1", "IC90": "9.74 µM (active)"}, {"smiles": "CC(=O)n1cc(N(C(=O)CCl)c2ccc([N+](=O)[O-])cc2)c2ccccc21", "IC90": "8.94 µM (active)"}, {"smiles": "O=C(NC1=C(NC2CCS(=O)(=O)C2)C(=O)c2ccccc2C1=O)c1ccccc1", "note": "(stereo not drawn)", "IC90": "> 100 µM (active)"}, {"smiles": "O=C1NC(=S)N(C2CCCCC2)C(=O)/C1=C/NNC(=O)c1ccccc1O", "IC90": "> 100 µM (active)"}, {"smiles": "CC(=O)n1cc(N(C(=O)CCl)c2ccccc2)c2ccccc21", "IC90": "5.8 µM (active)"}, {"smiles": "COc1cc(NCCCCCCCN)c2ncccc2c1", "IC90": "57.8 µM (active)"}, {"smiles": "Fc1ccc(Oc2nc(-c3ccccc3)nnc2C(F)(F)F)cc1", "IC90": "> 100 µM (active)"}, {"smiles": "CC(CCc1ccccc1)NC(=O)COC(=O)c1cc(NS(=O)(=O)c2ccc(Cl)c([N+](=O)[O-])c2)ccc1O", "note": "(stereo not drawn)", "IC90": "> 100 µM (active)"}, {"smiles": "Cc1cc(C)cc(Cn2ncc(Cl)c(Cl)c2=O)c1", "IC90": "25.7 µM (active)"}, {"smiles": "O=C(CCl)Nc1cn(-c2ccccc2)nc1-c1ccc(F)cc1", "IC90": "49.8 µM (active)"}, {"smiles": "CCn1nc(/C=C/c2ccccc2)nc2c(=O)n(C)c(=O)nc1-2", "IC90": "15.4 µM (active)"}, {"smiles": "Cc1cccc(Cn2nnc3c2C(=O)c2ccccc2C3=O)c1", "IC90": "52.6 µM (active)"}, {"smiles": "Cc1cc(Br)c2c(c1)/C(=C/C(=O)c1cccs1)C(=O)N2", "IC90": "> 100 µM (active)"}, {"smiles": "Cc1ccc(C(=O)Oc2ccc([N+](=O)[O-])cc2)cc1S(=O)(=O)N1CCCCCC1", "IC90": "> 100 µM (active)"}, {"smiles": "O=C(CCl)N1c2ccccc2OCC1c1ccccc1", "note": "(stereo not drawn)", "IC90": "4.03 µM (active)"}, {"smiles": "Cc1cc(C)c(S(=O)(=O)/N=C2\\C=C(Nc3ccc(C(=O)O)cc3)C(=O)c3ccccc32)c(C)c1", "IC90": "> 100 µM (active)"}, {"smiles": "CN1C(=O)C(=C2CC(c3ccccc3)N(C(=O)CCl)N2)C(=O)N(C)C1=O", "note": "(stereo not drawn)", "IC90": "> 100 µM (active)"}, {"smiles": "Cc1oc2c(c1C(=O)NCc1cccnc1)C(=O)c1ccccc1C2=O", "IC90": "< 0.2 µM (active)"}, {"smiles": "CC(NC(=O)COC(=O)c1cc(NS(=O)(=O)c2ccc(Cl)c([N+](=O)[O-])c2)ccc1O)C1CC2CCC1C2", "note": "(stereo not drawn)", "IC90": "> 100 µM (active)"}, {"smiles": "COC(=O)c1sc(-c2ccc(Cl)cc2)cc1NC(=O)/C=C/C(=O)O", "IC90": "> 100 µM (active)"}, {"smiles": "COc1cc2c(cc1OC)C(c1cc(Br)ccc1F)N(C(=O)CCl)CC2", "note": "(stereo not drawn)", "IC90": "12.1 µM (active)"}, {"smiles": "Cc1ccc(CS(=O)(=O)c2ncc(Cl)c(C(=O)Nc3nnc(C(C)C)s3)n2)cc1", "IC90": "> 100 µM (active)"}, {"smiles": "COc1cccc(N(C(=O)CCl)C(C(=O)NCCc2ccccc2)c2cccs2)c1", "note": "(stereo not drawn)", "IC90": "32 µM (active)"}, {"smiles": "Cc1ccc2c(c1)c1c3n2CCN(C(=O)CCl)C3CCC1", "note": "(stereo not drawn)", "IC90": "8.43 µM (active)"}, {"smiles": "CCCCCCCCCCn1c2c(c(=N)c3c1CCC3)CCC2", "IC90": "3.39 µM (active)"}, {"smiles": "O=C(OCn1ncc(Cl)c(Cl)c1=O)c1ccccc1Cl", "IC90": "> 100 µM (active)"}, {"smiles": "O=C(NC1CCCCC1)C(c1cccnc1)N(C(=O)CCl)c1cccc(Cl)c1", "note": "(stereo not drawn)", "IC90": "28 µM (active)"}, {"smiles": "Cn1nc(-c2ccccn2)nc2c(=O)n(C)c(=O)nc1-2", "IC90": "22.3 µM (active)"}, {"smiles": "Cc1ccc(Sc2ccc(NC(=O)CCl)cc2)c(C)c1", "IC90": "66.3 µM (active)"}, {"smiles": "Cc1[nH]n(-c2ccccc2)c(=O)c1C(c1cccc([N+](=O)[O-])c1)c1c(C)[nH]n(-c2ccccc2)c1=O", "IC90": "> 100 µM (active)"}, {"smiles": "CC1=NNC(=O)C1Cc1c(Cl)cccc1Cl", "note": "(stereo not drawn)", "IC90": "> 100 µM (active)"}, {"smiles": "Cc1ccccc1-n1ncc2c([N+](=O)[O-])cc([N+](=O)[O-])cc21", "IC90": "2.16 µM (active)"}, {"smiles": "CC(=O)n1cc(N(C(=O)CCl)c2ccc(C)cc2)c2ccccc21", "IC90": "5.03 µM (active)"}]}]}
